MITF act: activators of MITF-driven TRPM1 promoter activity in SK-MEL-5 cells; hit rate 0.75% among 300,000; AID 588334; activation, % at 12.5 µM; SK-MEL-5 TRPM1-promoter luciferase, 24 h; % of positive control, neutral wells = 0;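 active means mean activation of at least 80% with every replicate also reaching 80%; inconclusive means mean reaches 80% but some replicate falls short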;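 further: 0% = neutral control wells and 100% = parthenolide positive control wells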
GAA850 FXN act: frataxin GAA850 promoter activation; HEK293 lucGAA850 FXN promoter luciferase reporter, 24 h; percent of 10 µM SAHA response; activation, % at 6 µM; hit rate 0.56% among 360,000; AID 540364;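 active means activation above the average of all compounds screened plus 3 SD, cutoff fixed separately per campaign, cut at about 7.5% in these data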;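 further: 0% = DMSO wells and 100% = 10 µM SAHA wells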
esBAF inh: SWI/SNF esBAF complex inhibition; mouse ES cells, Bmi1-luciferase knock-in reporter, 24 h; 100% = twice the neutral-well signal; AID 602393; reporter increase, % at 12.5 µM; hit rate 2% among 350,000; in the data active means activation above about 40%; inconclusive means no clear call, values can overlap the other calls;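 further: 0% = median of the plate's neutral control wells and 100% = double that signal; a rise in the Bmi1 reporter signal indicates esBAF inhibition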
C2C12 statin: suppression of simvastatin myotoxicity; C2C12 myotubes + simvastatin, ATP luminescence, 48 h; scaled: DMSO 0, geranylgeraniol control 100; rescue of ATP level, % at 7.49 µM; hit rate 0.78% among 330,000;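 active means mean ATP rescue above about 67%, or every replicate alone reaching that limit, limit read from the data, passing the limit was not always enough; inconclusive means no clear call, values can overlap the other calls; inactive means mean under the limit and some replicate under it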;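 further: myotubes were challenged with 10 µM simvastatin during compound exposure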
Wnt act: Wnt/beta-catenin pathway activation. Wnt/beta-catenin reporter cell assay, activator, plate reader. activation, % at 9.35 µM. hit rate 1.2% among 300,000; in the data active means activation above about 30%, passing the limit was not always enough; inconclusive means no clear call, values can overlap the other calls;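 further: 0% = neutral control wells and 100% = positive control wells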
Starred values were filed as active, the others as inactive; ? = inconclusive; · = no result given. Shown are actives, neighbours in structure and some others; about 3.3% of the full set was active somewhere.

SMILES	MITF act	GAA850 FXN act	esBAF inh	C2C12 statin	Wnt act
CCNC(=O)C[C@H]1CC[C@H]2[C@@H](COC[C@@H](O)CN2Cc2ccncc2)O1	·	·	-5.3	-5.9	·
CCn1c(C)cc(C(=O)CSc2nnnn2C2CCCC2)c1C	105.1*	1.0	-11.2	2.8	2.7
COc1ccc(NC(=O)Nc2cccc3c2O[C@@H](CN(C)C(=O)Nc2cccc4ccccc24)[C@H](C)CN([C@@H](C)CO)C3=O)cc1	·	·	38.2	?	·
O=C([C@H]1[C@H](CO)[C@H]2Cn3c(cccc3=O)[C@H]2N1Cc1ccccc1)N1CCCCC1	·	·	5.4	-11.9	·
CC(C)n1cnc2cc(NCc3nc4ccccc4n3C)ccc21	12.2	5.2	·	·	14.4
O=c1c(O)c(-c2ccc3c(c2)OCO3)oc2ccccc12	48.3	2.8	54.8*	-2.1	·
Cc1ccc2c(c1)sc1nc(=O)n(-c3ccc(Cl)cc3)c(=O)n12	·	0.5	22.7	-7.8	·
COc1ccc(S(=O)(=O)Nc2ccc3c(c2)C(=O)N([C@@H](C)CO)C[C@H](C)[C@H](CN(C)Cc2ccc4c(c2)OCO4)OCCCC[C@@H](C)O3)cc1	·	·	-4.2	10.6	·
Cn1c2c(c(=O)n(C)c1=O)C(CC(=O)Nc1ccccc1)C(=O)N2 (stereo not given)	3.8	0.6	-3.4	133.4*	0.2
CCN(CC)Cc1c(O)ccc2c1O/C(=C\C=C\c1ccccc1)C2=O	-80.1	-11.7	-69.1	105.9*	-22.9
N/C(=N\OC(=O)c1cccc(Cl)c1)c1cccnc1	18.3	3.6	73.4*	-24.7	·
CCCNC(=O)N(C)C[C@H]1Oc2ncc(-c3ccncc3)cc2C(=O)N([C@H](C)CO)C[C@H]1C	·	·	-0.4	3.1	·
Nn1c(COc2ccc(Cl)cc2)nc2ccccc2c1=O	98.8*	4.5	?	7.7	29.0
COC(=O)C1=C(CSCc2ccco2)NC(=O)NC1c1cc(C)ccc1C (stereo not given)	·	-0.5	-3.0	134.2*	-1.0
C[C@@H]1CN([C@H](C)CO)C(=O)Cc2cc(NC(=O)c3ccncc3)ccc2O[C@H]1CN(C)CC1CCCCC1	·	·	-4.6	16.4	·
Clc1cccc2sc(-c3nnc(-c4ccccc4)o3)c(Cl)c12	34.9	3.6	43.8*	-52.4	·
CC(C)c1ccc2nc(NC(=O)C3CC3)sc2c1	59.6	6.7	56.7*	-41.6	58.5*
O=C(CN1CCN(S(=O)(=O)c2ccc(Br)cc2)CC1)Nc1ccc2c(c1)OCCO2	4.5	-1.7	4.6	144.0*	·
O=C1CC(c2ccc(O)cc2)Oc2ccccc21 (stereo not given)	82.9*	0.5	24.2	1.8	-2.4
Fc1cc(F)c2nc(N3CCCCC3)sc2c1	45.8	5.9	66.2*	-15.9	20.6
O=C(C[C@@H]1CC[C@H]2[C@@H](COC[C@H](O)CN2Cc2nccs2)O1)NCc1ccc(F)cc1	·	·	-3.3	-19.7	·
COc1cc(CC(=O)O)c([N+](=O)[O-])cc1OC	-11.9	1.4	·	·	-2.1
CN(Cc1ccccc1)S(=O)(=O)c1ccc(Cl)c(C(=O)NCCCN2CCOCC2)c1	-2.7	-0.8	-2.4	0.2	57.3*
CC(C)c1cn(CC[C@@H]2CC[C@@H](NS(=O)(=O)c3ccccc3)[C@H](CO)O2)nn1	·	·	-3.0	8.4	·
C[C@@H]1CCCCO[C@H](CN(C)Cc2ccc3c(c2)OCO3)[C@@H](C)CN([C@H](C)CO)C(=O)c2cc(NC(=O)C3CCCCC3)ccc2O1	·	·	-2.6	-9.4	·
SMILES	MITF act	GAA850 FXN act	esBAF inh	C2C12 statin	Wnt act
COC(=O)c1ccc2[nH]c(C)cc(=O)c2c1	-6.0	2.6	2.7	-3.2	0.4
CO[C@H]1CN(C)C(=O)c2cc(NC(=O)NC(C)C)ccc2OC[C@@H](C)N(Cc2cncnc2)C[C@H]1C	·	·	3.4	-5.4	·
CCC1(c2ccccc2)NC(=S)N(c2ccc(C)cc2)N1 (stereo not given)	13.5	1.9	44.9*	3.2	2.1
CCc1ccc2nc(N)sc2c1	56.7	5.8	·	·	1.0
CCCCSc1nnc(-c2ccccc2N)c(=O)[nH]1	24.4	4.6	96.7*	12.4	29.6
Cc1cc(C)n2nc(-c3ccc(F)cc3)cc2n1	·	7.0	54.5*	5.5	2.3
Cc1ccc(N(C)/N=C/c2ccc(Cl)cc2Cl)nn1	98.8*	1.5	42.3*	-3.3	1.9
CCN(CC)c1nc(C=Cc2ccc(N(C)C)cc2)c2nccnc2n1	·	1.7	·	·	-0.5
Cc1ccnc(NC(=O)c2cc3cc(F)ccc3s2)c1	52.2	4.2	17.2	-15.6	37.6*
CC(=O)Nc1nc(C2COc3ccccc3O2)cs1 (stereo not given)	49.9	5.2	3.5	13.9	·
CCSc1nc(C2CC2)cc(-c2ccco2)c1C#N	19.8	2.4	-8.4	99.8*	·
COCCNc1nc2cc(-c3cccc(C(F)(F)F)c3)sc2c(=O)n1C	·	1.9	-11.0	-2.4	-0.8
C[C@H]1CN([C@@H](C)CO)C(=O)c2cc(NC(=O)c3ccncc3)ccc2O[C@@H]1CN(C)C(=O)Nc1ccc2c(c1)OCO2	·	·	2.0	-41.6	·
C[C@H]1CN([C@@H](C)CO)C(=O)c2cc(NC(=O)C3CC3)ccc2O[C@@H]1CN(C)CC1CCCCC1	·	·	-1.2	80.5*	·
Cc1cccc(C(=O)Nc2scc(-c3ccc(Br)cc3)c2C(=O)O)c1	·	-0.7	·	·	6.5
COC(=O)C(F)(F)Sc1c(C)[nH]c2ccccc12	2.9	3.7	3.8	0.9	0.1
COc1ccc(C2CC(c3cccs3)=NN2C(=O)CSc2nnnn2C)cc1OC (stereo not given)	-14.9	-2.0	·	·	-2.8
CN(C(=O)/C=C/c1ccccc1)C1CCCCC1	·	4.1	·	·	48.0*
Cc1nc(SCC(=O)Nc2ccc3c(c2)OCO3)c(C#N)c2c1CCCC2	26.8	-0.7	35.0	-4.3	2.8
COc1ccccc1NC(=O)c1ccccc1C(=O)Nc1ccccc1OC	4.1	-0.8	1.7	-5.4	-0.1
O=C(CCN1CCc2ccccc21)c1ccc2c(c1)OCCO2	28.6	0.7	37.7	115.1*	·
C[C@@H]1CN([C@@H](C)CO)C(=O)Cc2cc(N(C)C)ccc2O[C@H]1CN(C)S(=O)(=O)c1ccc(Cl)cc1	·	·	-0.6	9.2	·
COc1cc(OC)cc(-c2cc3ccc(OC)cc3cn2)c1	64.1	-1.0	24.1	-135.2	16.0
Cc1noc(C)c1NC(=O)Nc1cccc2c1O[C@H](CN(C)Cc1ccc(-c3ccccc3)cc1)[C@@H](C)CN([C@@H](C)CO)C2=O	·	·	5.3	98.5*	·
CCC(=O)N(C)C[C@H]1Oc2cc(C3=CCCCC3)ccc2S(=O)(=O)N([C@@H](C)CO)C[C@@H]1C	·	·	·	-25.6	·
Cc1ccccc1-c1cc2nc(NCCc3ccncc3)n(C)c(=O)c2s1	·	2.7	11.3	-3.4	-0.5

Screening results: PubChem BioAssay, several laboratories
